NS1 function inh – influenza NS1 inhibition | AID 2326 | Potency, µM (titrated, usually from 46.1 µM), for the others: top-dose activity, positive = more growth | actives 0.4% (n = 270,000); also: potency is read from the fitted curve at half-maximal effect; actives are rising curves; nearly all actives have a fitted effect of over 50% in size
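S. cerevisiae expressing influenza A NS1, grown in glucose, washed, then diluted 1:100 into pH 6.0 -URA galactose medium with 23 nl compound. Growth recovery read as OD600; NS1-free strain serves as control.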
Tb PYK inh – T. brucei pyruvate kinase inhibition | Q57TT1 | TbPYK enzyme, Kinase-Glo Plus ATP luminescence, 45 min | Potency, µM (top dose mostly 76.8 µM), for the others: top-dose activity, negative = inhibition, actives largely listed as inhibitors | actives 0.12% (n = 410,000); active = well fitted curve in the direction sought with a large enough effect; inconclusive = small, poorly fitted or top-dose-only effect, or another doubt; inactive = no such curve, though single readings can be large; an effect the other way counts as inactive or inconclusive; also: potency is read from the fitted curve at half-maximal effect; % is scaled to controls: 0 for no effect and ±100 for the full control effect; nearly all actives have a fitted effect of over 50% in size
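Luminescence from Kinase-Glo Plus, added after a 45-minute room-temperature reaction, served as the end-point read-out. The enzyme and substrate were preincubated with compound before ADP (130 uM final) initiated turnover. Concentration-effect curves came from normalized qHTS data.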
LmPK inhibitor – inhibitors of Leishmania mexicana pyruvate kinase; Q27686; purified LmPK, Kinase-Glo ATP luminescence, 1 h; Potency, µM (series often up to 57.5 µM), inactives show at the highest dose activity change, negative = inhibition, usual class: inhibitors; actives 0.37% (n = 290,000); active = well fitted curve in the direction sought with a large enough effect; inconclusive = small, poorly fitted or top-dose-only effect, or another doubt; inactive = no such curve, though single readings can be large; an effect the other way counts as inactive or inconclusive; also: potency is read from the fitted curve at half-maximal effect; % is scaled to controls: 0 for no effect and ±100 for the full control effect
Target sequence (Q27686 whole entry, looked up): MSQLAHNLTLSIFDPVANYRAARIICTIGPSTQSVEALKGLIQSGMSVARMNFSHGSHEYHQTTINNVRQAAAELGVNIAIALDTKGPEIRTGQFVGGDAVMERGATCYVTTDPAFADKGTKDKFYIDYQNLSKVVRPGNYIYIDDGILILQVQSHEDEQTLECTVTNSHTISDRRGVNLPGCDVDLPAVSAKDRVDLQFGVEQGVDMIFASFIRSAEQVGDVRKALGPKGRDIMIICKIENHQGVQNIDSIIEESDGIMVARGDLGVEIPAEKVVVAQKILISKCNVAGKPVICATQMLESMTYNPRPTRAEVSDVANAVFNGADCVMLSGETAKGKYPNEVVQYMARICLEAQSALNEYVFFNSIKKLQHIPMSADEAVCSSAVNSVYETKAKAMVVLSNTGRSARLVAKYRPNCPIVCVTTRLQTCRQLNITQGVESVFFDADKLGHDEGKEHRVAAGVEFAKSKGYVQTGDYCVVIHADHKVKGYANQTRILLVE
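Screened at intermediate enzyme activity to detect both inhibitors and activators: LmPK at 0.1 nM, with a 0.5 nM enzyme column as activation reference. PEP 0.5 mM, ADP 0.1 mM; ATP detected by luminescence after 1 h.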
RE007 growth inh – less growth of the S. pombe RE007 Vpr strain; actives 0.21% (n = 360,000); Potency, µM (doses to about 92.2 µM), for inactives: at the top dose activity change, negative = less growth, hits mostly inhibitors; AID 651644; S. pombe RE007 Vpr strain, BacTiter-Glo ATP luminescence, 24 h; active = well fitted falling curve with a large enough effect; inconclusive = small, poorly fitted or top-dose-only effect; inactive = no such curve, though single readings can be large or run the other way; also: potency is read from the fitted curve at half-maximal effect; % is scaled to controls: 0 for no effect and ±100 for the full control effect; nearly all actives have a fitted effect of over 50% in size
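Fission yeast RE007 carrying one integrated HIV-1 vpr copy, seeded at OD 0.01 in PMG+AL medium with 23 nL pinned compound. Grown 24 h at 30 degrees; viability read by BacTiter-Glo luminescence after 5 min.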
NS1 inh valid – validation of influenza NS1 protein function inhibitors. shares compounds with NS1 function inh. 1,400 tested, under 10 active. influenza NS1 function cell assay, 15-point titration. activity change, negative = inhibition, % at 32.9 µM; also: 0% is about no effect
PR8 titer – influenza NS1 inhibitors: inhibition of influenza A/PR/8/34 replication; shares compounds with NS1 function inh; actives 30% (n = 95); AID 504647; MDCK infected influenza A/PR/8/34, virus titer TCID50; stronger effect = lower value; virus titer (log TCID50), log10 TCID50 at 5 µM; call rule not given here
* hit, by the source's call; [ ] = dose if it differs, or a comment. Compounds with a hit are over-represented: about 0.77% of the library has one in this group of screens. Unless noted, calls follow the shape of the full dose curve.

Cc1ccc(S(=O)(=O)c2c(C(=O)c3ccccc3)cnc3cc4c(cc23)OCCO4)cc1 was read as NS1 function inh 16µM*, Tb PYK inh -3%, LmPK inhibitor 6%, RE007 growth inh 16% and NS1 inh valid 8.
Screening CC1(C)CC2CC(C)(CN2S(=O)(=O)c2ccc(C(=O)Nc3cc(S(=O)(=O)N4CCOCC4)ccc3Cl)cc2)C1 (stereo not drawn) returned NS1 function inh inconclusive, Tb PYK inh -3%, LmPK inhibitor -2% and RE007 growth inh 3%.
Cc1cc(C)c(S(=O)(=O)NCC(c2ccco2)S(=O)(=O)c2cccs2)c(C)c1 (stereo not drawn) was read as Tb PYK inh -4%.
Screening Cc1ccc(/C=N/NC(=O)c2ccco2)cc1 returned NS1 function inh -6%, Tb PYK inh -4%, LmPK inhibitor inconclusive and RE007 growth inh -6%.
`O=S(=O)(Nc1ccc(N2CCCCC2)cc1)c1ccccc1` gave NS1 function inh inconclusive, Tb PYK inh -15%, LmPK inhibitor 2%, RE007 growth inh -6% and NS1 inh valid inconclusive.
`O=C(Nc1ccccc1)N1CCC2(CC1)CCN(C(=O)c1csnn1)CC2` gave Tb PYK inh 0%.
CC(C)CCC[C@@H](C)[C@@H]1CC[C@@H]2[C@H]3CC[C@H]4C[C@@H](N)CC[C@@]4(C)[C@@H]3CC[C@]21C was read as NS1 function inh -33%.
O=c1cc(-c2ccccc2)[nH]c2ccccc12 was read as NS1 function inh -67%, Tb PYK inh -5%, LmPK inhibitor 3% and RE007 growth inh inconclusive.
For Cc1cccc(-c2nc3c(cnn3-c3ccccc3)c(=O)n2-c2cccc(Cl)c2)c1 the results were Tb PYK inh 1%.
`O=C(c1cccc(Cl)c1)N1CCC(=O)N(C(COCc2cccc(Cl)c2)Cc2ccccc2)CC1` (stereo not drawn) gave NS1 function inh 17%, Tb PYK inh -3%, LmPK inhibitor 2% and RE007 growth inh -5%.
`COc1ccc(NC(=S)Nc2cccc(S(=O)(=O)N3CCCCC3)c2)cc1` gave NS1 function inh 13µM*, Tb PYK inh -5%, LmPK inhibitor 3%, RE007 growth inh 3% and NS1 inh valid 2.
O=C(CSc1nc2ccccc2c(=O)n1-c1ccccc1Cl)Nc1cccc(S(=O)(=O)N2CCOCC2)c1 was read as NS1 function inh 11µM*, Tb PYK inh -15%, LmPK inhibitor 3%, RE007 growth inh -9%, NS1 inh valid 24 and PR8 titer 6.7*.
For CC(=O)N=c1n(C)c2ccccc2n1CCOc1ccccc1 the results were NS1 function inh inconclusive, Tb PYK inh -7%, LmPK inhibitor -8%, RE007 growth inh -1% and NS1 inh valid -6.
For O=C(O)COc1ccccc1/C=N/NC(=O)CSc1nnc(SCc2cccc3ccccc23)s1 the results were NS1 function inh 3.5µM*, Tb PYK inh -5%, LmPK inhibitor 5%, RE007 growth inh -10%, NS1 inh valid -29 and PR8 titer 7.5*.
Screening Cc1cc(C=C2C(=O)c3ccccc3C2=O)c(C)n1C returned NS1 function inh 6%, Tb PYK inh -7%, LmPK inhibitor -15% and RE007 growth inh 11%.
For Cn1cnnc1SCC(C)(C)NS(=O)(=O)c1ccc(Cl)cc1 the results were NS1 function inh inconclusive, Tb PYK inh 5%, LmPK inhibitor -1%, RE007 growth inh -12% and NS1 inh valid -7.
Screening CCOc1ccc(NC(=O)c2c(NC(=O)CNCCN3CCOCC3)sc3c2CCC3)cc1 returned NS1 function inh 2.8µM*, Tb PYK inh -9%, LmPK inhibitor 6%, RE007 growth inh -15% and NS1 inh valid -18.
`COc1ccc(C2CC(=O)N3CN(c4ccc(C)c(Cl)c4)CSC3=C2C#N)cc1OC` (stereo not drawn) gave NS1 function inh -69%, Tb PYK inh inconclusive, LmPK inhibitor 16% and RE007 growth inh 7%.
CC1CC(C)CN(S(=O)(=O)N2CCCC(C(=O)NCc3ccccc3Cl)C2)C1 (stereo not drawn) was read as NS1 function inh inconclusive, Tb PYK inh 1%, LmPK inhibitor 4%, RE007 growth inh 3%, NS1 inh valid -15 and PR8 titer 8.
For COc1cc(CNc2ccc(CNc3ncn[nH]3)cc2)ccc1OCc1ccccc1 the results were NS1 function inh inconclusive, Tb PYK inh -1%, LmPK inhibitor 6%, RE007 growth inh -13% and NS1 inh valid 3.
For O=c1[nH]c(=S)n(-c2ccc(Br)cc2)c(O)c1C=Nc1ccc(N2CCOCC2)cc1 the results were NS1 function inh 7.9µM*, Tb PYK inh -30%, LmPK inhibitor -1%, RE007 growth inh -2% and NS1 inh valid 6.
For COc1ccc(-c2noc(CSc3nnc(-c4ccncc4)n3-c3ccc(OC)cc3)n2)cc1 the results were Tb PYK inh 4%.
CCOC(=O)c1ccc(CN(Cc2ccccc2C)S(=O)(=O)c2ccc(F)c(C(=O)Nc3cccc(OC)c3)c2)cc1 was read as Tb PYK inh 6%.
`CC(C)C(C)NC(=O)Cn1cnc2c(oc3ccccc32)c1=O` (stereo not drawn) gave NS1 function inh -14%, Tb PYK inh -2%, LmPK inhibitor -2% and RE007 growth inh 2%.
O=C(NCCCO)C(=O)NCC(c1ccc2c(c1)OCO2)N1CCN(c2ccc(F)cc2)CC1 (stereo not drawn) was read as NS1 function inh 2.2µM*, Tb PYK inh -1%, LmPK inhibitor -3%, RE007 growth inh 7% and NS1 inh valid -21.
S=C(Nc1ccc(Oc2ccc(NC(=S)NC3CCCCC3)cc2)cc1)NC1CCCCC1 was read as NS1 function inh 11µM*, Tb PYK inh -27%, LmPK inhibitor 1%, RE007 growth inh 4% and NS1 inh valid -3.
COc1ccc(NC(=O)C2CCN(S(=O)(=O)c3c(C)noc3/C=C/c3cccs3)CC2)cc1Cl was read as Tb PYK inh 0%.
Cc1cccc(NC(=S)N=Nc2c(O)n(C)c3ccc(S(=O)(=O)N4CCOCC4)cc23)c1 was read as NS1 function inh inconclusive, Tb PYK inh -6%, LmPK inhibitor 3% and NS1 inh valid 2.
For S=c1[nH]nc(CCc2nc3ccccc3[nH]2)n1-c1ccccc1 the results were NS1 function inh 10%, Tb PYK inh inconclusive, LmPK inhibitor -12% and RE007 growth inh 1%.
O=C(CCSc1ccc(Cl)cc1)NC1CCCCC1 was read as NS1 function inh inconclusive, Tb PYK inh 1%, LmPK inhibitor -1%, RE007 growth inh -8% and NS1 inh valid -1.
`O=c1cc(O)nc2n1CCCS2` gave NS1 function inh 7.9µM*, Tb PYK inh -3%, LmPK inhibitor -4%, RE007 growth inh -2% and NS1 inh valid 1.
`Cc1c(CN(C)C(=O)c2cc(-c3ccccc3)nc3ccc(Br)cc23)cnn1C` gave Tb PYK inh -9%.
